Assay results published in the supplement of paper PMC10338343.
± gives the standard deviation. In all, about 5,500 sequences were measured (“pre-steady-state target cleavage rate”: median about 0.1, highest 2% from about 0.64 on). The full list was thinned out, with the highest values kept by preference.

system: MIWI (PIWIL1) piRISC loaded with piRNA #2 (30 nt); test: pre-steady-state target cleavage rate (min^-1); MIWI and MILI are mouse PIWI proteins and EfPiwi is from a freshwater sponge; tags in brackets are library labels; higher = faster piRNA-guided slicing of the target; details: guide: piRNA #2 5'p-UUAGGUAACCCAGUAGAUCCAGAGGAAUUC; auxiliary factor: 500 nM mouse GTSF1
Method in brief: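 Cleave-'n-Seq used a transcribed, DNA-blocked target RNA library at 0.1 nM and active affinity-purified piRISC with one synthetic guide at 1 nM, with or without 500 nM GTSF1 partner protein, in HEPES–potassium acetate buffer at 33 °C for 0–8 or 0–960 min. Uncleaved targets were sequenced and normalised to depth and to weakly complementary targets, and three trials were pooled with k3 capped at 0.0001 min^-1. The pre-steady-state cleavage rate was estimated by a burst-and-steady-state fit.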

Row | Sequence | pre-steady-state target cleavage rate
1 | GAAUUCCUCUCCAUCUACUGGGUUACCUAA | 0.706 ± 0.051
2 | CUAUACCUCUGGAUCUACUGGGUUACGUAA | 0.674 ± 0.032
3 | GAAUUCCUCACGAUCUACUGGGUUACCUAA | 0.697 ± 0.051
4 | CAAAUCCUCUCGAUCUACUGGGUUACCUAA | 0.641 ± 0.05
5 | CAAUACCUCUGGAUCUACUGGGUUACCUAA | 0.395 ± 0.06
6 | CUUAUCCUCUGGAUCUACUGGAUUACCUAA | 0.402 ± 0.049
7 | CUUAUCCUCUGGAUCUUCUGGGUAACCUAA | 0.0522 ± 0.013
8 | CUUAAGGACUCGAUCUACUGGGUUAGCUAA | 0.00705 ± 0.0047
9 | CUAUUCCUCCGGAUCUACUGGGUUACCUAA | 0.697 ± 0.12
10 | CAAUUCCUCUCGAUCUACUGGGUUACCUAA | 0.822 ± 0.063
11 | CUUAAGGUCUGCAUCUAGUGGGUUACCUAA | 0.0327 ± 0.0059
12 | CAAUUGCUCUGGAUCUACUGGGUUACCUUA | 0.212 ± 0.048
13 | GAAUUCCUCUGGAAGUACUGGGUUACCUAA | 0.511 ± 0.047
14 | CAAUUCCUCGGAUCUACUGGGUUACCUAA | 0.47 ± 0.087
15 | CUUAAGGUCUGGAUCUACUGGGUUACAUAA | 0.606 ± 0.054
16 | GAAUUCCUCUGGAUCUACUGGGUUAACUAA | 0.674 ± 0.059
17 | GAAUUCCUCUGAGAUCUACUGGGUUACCUAA | 0.381 ± 0.046
18 | CUAUUCCUCUGAUCUACUGGGUUACCUAA | 0.395 ± 0.048
19 | GAAUUCCUCUCGAUCUUCUGGGUUACCUAA | 0.62 ± 0.064
20 | GAAUUCCUCUGGAUCUACUGGGUUACCAUA | 0.364 ± 0.05
21 | CUUAAGGUCUGGAACUAGUGGGUUACCUAA | 0.0577 ± 0.017
22 | CUUAUCCUCUGGAUCUACAGGGUAACCUAA | 0.128 ± 0.023
23 | CUUAUCCUGUGGAUCUACUGGGUUACCUAA | 0.443 ± 0.056
24 | CUUAAGGUCUGGAUGUUCUGGGUUACCUAA | 0.05 ± 0.018
25 | GAAUUCCUCUCGAUCUACUGGGUUAGCUAA | 0.237 ± 0.052

Row | Sequence | pre-steady-state target cleavage rate
26 | CAAUACCUCAGGAUCUACUGGGUUACCUAA | 0.656 ± 0.061
27 | GAAUUCCUCUCGAUCUACUGCGUUACCUAA | 0.691 ± 0.063
28 | CUAUUCCUGACGAUCUACUGGGUUACCUAA | 0.133 ± 0.023
29 | CUUUUCCUCUGGAUCUACUGCGUUAGCUAA | 0.142 ± 0.048
30 | CAAUUCCUCAGCAUCUACUGGGUUACCUAA | 0.437 ± 0.044
31 | CAAUUCCUGACGAUCUACUGGGUUACCUAA | 0.212 ± 0.034
32 | CUUAAGGAGACCUUCUACAGCGUUACCUAA | 0.00566 ± 0.0029
33 | CUUAAGCUCUGGAUCUACUGGGUAACCAAA | 0.0234 ± 0.0094
34 | CAAUUCCUCUGGAUCUACUGGAGUUACCUAA | 0.00382 ± 0.0035
35 | GAAUUCCUCAGGAUCUACUGGGUUACCUAA | 0.483 ± 0.048
36 | CUUAAGGAGUGGAACUACUGGGUUACCUAA | 0.0357 ± 0.024
37 | CAAAUCCUCUGGAUCUACUGGGUUACGUAA | 0.555 ± 0.064
38 | CAAUUCCUCUGGAAGUACUGGGUUACCUAA | 0.651 ± 0.044
39 | CUUAACCUCUGGUUCUACUGGCUUACCUAA | 0.112 ± 0.014
40 | GAAUUCCUCUGGAUCUACUGGGUUUCCUAA | 0.27 ± 0.047
41 | CUUAUCCUCUCCAUCUACUGGGUUACCUAA | 0.422 ± 0.033
42 | GAAUUCCUCUGGAUAUACUGGGUUACCUAA | 0.551 ± 0.038
43 | CUUAAGCUCAGGAUCUACAGGGUUACCUAA | 0.081 ± 0.014
44 | CUUAACCUCUGGAUCUUCUGGGUUUCCUAA | 0.042 ± 0.0092
45 | CUUUUCCUCUCGAUCUACUGGGUUUCCUAA | 0.509 ± 0.058
46 | CUUUUCCUCUGGAUCUACUGCGUAACCUAA | 0.174 ± 0.032
47 | CUUAAGGUCUGGAUCUUCUGGGAUACCUAA | 0.0453 ± 0.017
48 | CUUAUCCUCUGGAUCUACAGGGUUACCAAA | 0.237 ± 0.03
49 | GUAUUCCUCUGGAUCUACUGGGUUACGUAA | 0.377 ± 0.057
50 | CUUAAGGAGUGGAUCUACUGGGUUACCGAA | 0.0437 ± 0.018

Row | Sequence | pre-steady-state target cleavage rate
51 | CAAUUCCUCUGGAUCUACUGGGUUACAUAA | 0.739 ± 0.053
52 | CAAUUCCUCUGCAUCUACUGGGUUACCUAA | 0.57 ± 0.049
53 | GAAUUCCUCUGGUUCUACUGGGUUACGUAA | 0.618 ± 0.035
54 | GAAUUCCUCUGGAUCUACUGGGAUACCAAA | 0.192 ± 0.06
55 | GAAUUCCUCUUGAUCUACUGGGUUACCUAA | 0.74 ± 0.037
56 | CUUAAGGAGAGGUUCUACUGGGUUUCCUAA | 0.00421 ± 0.0042
57 | CAAUUCCUCUGGAUCUACAGGGUUAGCUAA | 0.157 ± 0.054
58 | CUUAUCCUCUCGUUCUACUGGGUUACCUAA | 0.41 ± 0.039
59 | CUUAAGGUCUGGAUCUACUGGGUUUGCUAA | 0.0859 ± 0.018
60 | CUUUACCUCUGGAUCUACUCGGUUACCUAA | 0.0688 ± 0.0087
61 | CUUAUCCUCUGGAUCUACUGGGUUACGUUA | 0.469 ± 0.07
62 | CUUAUCCUCGUGGAUCUACUGGGUUACCUAA | 0.161 ± 0.032
63 | CUAUUCCUCUGGAUCUACUGGAGUUACCUAA | 0.00422 ± 0.0041
64 | CUAUUCCUCUGCAUCUACUGGGUUACCUAA | 0.463 ± 0.04
65 | CAAUUCCUCUGGAUCUGCUGGGUUACCUAA | 0.641 ± 0.08
66 | CAAUUGCUCUGGAUCUACUGGGUUACCAAA | 0.429 ± 0.071
67 | CUAUUCCUCUGGAACUUCUGGGUUACCUAA | 0.299 ± 0.036
68 | CUUAUCCUCUGGAUCUACUCCGUUACCUAA | 0.021 ± 0.009
69 | CUAUUCCUCUUGAUCUACUGGGUUACCUAA | 0.767 ± 0.04
70 | CUUUUCCUCUGGAUCUACUGGGUAACCAAA | 0.13 ± 0.034
71 | CAAUUCCUCUGGAUCUACUGGGUUAACUAA | 0.386 ± 0.098
72 | GAAUACCUCUGGAUCUACUGGGUAACCUAA | 0.168 ± 0.035
73 | CAAUACCUCUGGUUCUACUGGGUUACCUAA | 0.909 ± 0.066
